From PubChem BioAssay (NCI) come the findings set out here.

Holding throughout (assay): NCI-60 one-dose screen, 48 h (100 = growth as untreated, 0 = no growth, -100 = all killed)
In one experiment the test system is SR leukemia. The conditions noted are these: 10 µM.
For a further experiment, the system named is OVCAR-8 ovarian. The conditions noted are these: 10 µM.
The test system of another experiment is OVCAR-5 ovarian. The conditions noted are these: 10 µM.
For a further experiment, the system named is OVCAR-4 ovarian. The conditions noted are these: 10 µM.
For the next experiment, the system named is SK-OV-3 ovarian. As to conditions: 10 µM.
The subject of a further experiment is IGROV1 ovarian. As to conditions: 10 µM.
The subject of a further experiment is OVCAR-3 ovarian. The conditions noted are these: 10 µM.
The next experiment concerns HS 578T breast. As to conditions: 10 µM.
The next experiment concerns NCI/ADR-RES ovarian. As to conditions: 10 µM.
Another experiment deals with T-47D breast. The conditions noted are these: 10 µM.
The test system of another experiment is BT-549 breast. As to conditions: 10 µM.
The test system of another experiment is MDA-MB-435 melanoma. The conditions noted are these: 10 µM.
The test system of another experiment is SW-620 colon. The conditions noted are these: 10 µM.
For another experiment, the system named is MCF7 breast. As to conditions: 10 µM unless noted.
A further experiment deals with HCT-116 colon. The conditions noted are these: 10 µM.
For the next experiment, the system named is HCC-2998 colon. As to conditions: 10 µM.
A further experiment deals with KM12 colon. The conditions noted are these: 10 µM.
A further experiment deals with RPMI-8226 leukemia. The conditions noted are these: 10 µM.

The panel holds about 83,000 compounds, 20% with a hit somewhere; the sample as a whole holds those more often.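 Each cell line was grown in a 96-well plate and treated with one concentration of compound for 48 hours. Values below 10 were considered active.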 A number with no mark means an inactive call. Active and inactive are the calls of the source. Where a SMILES comes first, the peptide text is derived from it. Bridges are numbered along the chain shown (N, C = ends). [ ]: non-standard residue; d: D form. The star is where a group is joined. ξ: configuration not given here. ξNMePhe(4-NMe2) = CNC(Cc1ccc(N(C)C)cc1)C(=O)O; Picolinoyl(3-OH) = O=C(c1ncccc1O)*; ξPip(4-oxo) = O=C1CCNC(C(=O)O)C1; Phg = N[CH](C(=O)O)c1ccccc1; Abu = CC[CH](N)C(=O)O

Take `Sc1ccc(Nc2c3ccccc3nc3ccccc23)cc1`: the growth in the experiment on SR leukemia is 80.5%; with OVCAR-8 ovarian it was 106%; with OVCAR-5 ovarian, 99.2%; in the experiment on OVCAR-4 ovarian, 95.6%; in the experiment on SK-OV-3 ovarian it was 79.2%; in the experiment on IGROV1 ovarian it was 89.3%. Moreover, the growth in the experiment with OVCAR-3 ovarian was 100%; with HS 578T breast, 112%; with NCI/ADR-RES ovarian, 51.3%; in the experiment with T-47D breast it was 38%; in the experiment on BT-549 breast, 94.6%; in the experiment with MDA-MB-435 melanoma, 92.8%. Moreover, the growth with SW-620 colon is 61.3%; with MCF7 breast, 71.7%; with HCT-116 colon, 96.4%; in the experiment with HCC-2998 colon, 68.9%; in the experiment with KM12 colon, 65.5%.
Turning to `CC(=O)Oc1ccc(Br)cc1C(=O)O`, the growth in the experiment with SR leukemia was 99.1%; with RPMI-8226 leukemia, 99.5%; in the experiment with OVCAR-8 ovarian, 104%; with OVCAR-4 ovarian, 104%; in the experiment with SK-OV-3 ovarian, 98.2%; in the experiment on IGROV1 ovarian, 98.4%. The growth is 111% in the experiment with OVCAR-3 ovarian; 97.6% in the experiment on T-47D breast; 97.7% in the experiment on BT-549 breast; 104% with MDA-MB-435 melanoma; 107% in the experiment on SW-620 colon; 94.3% in the experiment with MCF7 breast. Further, the growth was 95.4% in the experiment with HCT-116 colon, 100% with HCC-2998 colon and 115% with KM12 colon.
Turning to `O=C(O)COCC(=O)O`, the growth with SR leukemia was 95.3%; with OVCAR-8 ovarian, 98.2%; in the experiment with OVCAR-5 ovarian, 107%; in the experiment with OVCAR-4 ovarian, 88.6%; with SK-OV-3 ovarian it was 111%; with IGROV1 ovarian, 105%. The growth in the experiment on OVCAR-3 ovarian is 103%; in the experiment with HS 578T breast it was 117%; in the experiment on NCI/ADR-RES ovarian, 106%; with T-47D breast it was 129%; in the experiment on BT-549 breast it was 122%; in the experiment on MDA-MB-435 melanoma it was 109%. In addition, the growth was 102% in the experiment on SW-620 colon; 100% with MCF7 breast; 108% with HCT-116 colon; 114% in the experiment on HCC-2998 colon; 96.4% in the experiment with KM12 colon.
As to `COc1cc(/C=N\Nc2ccccc2)ccc1OC(=O)c1ccccc1`, the growth in the experiment with SR leukemia was 49.6%; in the experiment with RPMI-8226 leukemia it was 54.3%; in the experiment with OVCAR-8 ovarian it was 80.1%; with OVCAR-5 ovarian, 64.4%; in the experiment on IGROV1 ovarian, 60.6%; in the experiment with OVCAR-3 ovarian, 70.5%. Moreover, the growth in the experiment with HS 578T breast is 87.6%; in the experiment with NCI/ADR-RES ovarian it was 51.2%; in the experiment with T-47D breast, 36.1%; with BT-549 breast it was 91%; with MDA-MB-435 melanoma it was 44.5%; in the experiment with SW-620 colon, 69.8%. Moreover, the growth is 56.4% with MCF7 breast, 71.3% with HCT-116 colon, 74.9% in the experiment with HCC-2998 colon and 8.69% (active) with KM12 colon.
Turning to `CCCCCCCCO`, the growth in the experiment on SR leukemia was 102%; in the experiment with OVCAR-8 ovarian it was 100%; in the experiment on OVCAR-5 ovarian, 101%; in the experiment on OVCAR-4 ovarian, 80.1%; in the experiment with SK-OV-3 ovarian, 111%; with IGROV1 ovarian, 114%. For the same molecule, the growth is 107% in the experiment with OVCAR-3 ovarian; 111% in the experiment with HS 578T breast; 102% in the experiment with NCI/ADR-RES ovarian; 105% with T-47D breast; 107% with BT-549 breast; 99.3% with MDA-MB-435 melanoma. Also, the growth in the experiment with SW-620 colon was 103%; in the experiment with MCF7 breast, 91.8%; in the experiment on HCT-116 colon, 107%; in the experiment with HCC-2998 colon, 103%.
`COc1cc(C(=O)NC(=S)Nc2ccc3ccccc3c2)cc(OC)c1OC`: the growth in the experiment with SR leukemia is 87.4%; with RPMI-8226 leukemia it was 88.9%; in the experiment on OVCAR-8 ovarian, 104%; in the experiment with OVCAR-5 ovarian, 99.9%; in the experiment on IGROV1 ovarian, 95.5%; in the experiment on OVCAR-3 ovarian it was 107%. Moreover, the growth in the experiment on HS 578T breast is 94.5%; with NCI/ADR-RES ovarian, 51.5%; in the experiment on T-47D breast, 91.2%; in the experiment with BT-549 breast it was 121%; with SW-620 colon, 74%; in the experiment with MCF7 breast, 93.2%. For the same molecule, the growth in the experiment on HCT-116 colon was 104%; with HCC-2998 colon, 99.5%; in the experiment with KM12 colon, 95.5%.
As for `CCC1NC(=O)C(NC(=O)c2ncccc2O)C(C)OC(=O)C(c2ccccc2)NC(=O)C2CC(=O)CCN2C(=O)C(Cc2ccc(N(C)C)cc2)N(C)C(=O)C2CCCN2C1=O` (configuration not stated) (tested in a mixture with another compound) ({Picolinoyl(3-OH)}-T[Abu]P[ξNMePhe(4-NMe2)][ξPip(4-oxo)][Phg]; ester 1-C; configuration not given here), the growth was 52.1% in the experiment on SR leukemia; 34.1% in the experiment on RPMI-8226 leukemia; -21.3% (active) in the experiment on OVCAR-5 ovarian; 48.1% in the experiment with OVCAR-4 ovarian; 95.5% in the experiment with SK-OV-3 ovarian; 64% with IGROV1 ovarian. In addition, the growth is 63.1% in the experiment with OVCAR-3 ovarian; 179% with NCI/ADR-RES ovarian; 64.8% in the experiment with T-47D breast; 54.6% in the experiment with BT-549 breast; 57.1% with MDA-MB-435 melanoma; 68.3% in the experiment with SW-620 colon. The growth is 46.5% in the experiment with MCF7 breast, 34.2% in the experiment on HCT-116 colon and 74.9% with KM12 colon.
As to `CCCCC1C(=O)N(c2ccccc2)N(c2ccccc2)C1=O`, the growth in the experiment on SR leukemia was 103%; with RPMI-8226 leukemia, 96.6%; in the experiment on OVCAR-8 ovarian, 103%; in the experiment on OVCAR-4 ovarian, 117%; in the experiment on SK-OV-3 ovarian it was 105%; with IGROV1 ovarian it was 106%. Also, the growth with OVCAR-3 ovarian was 115%; with HS 578T breast, 114%; in the experiment on NCI/ADR-RES ovarian, 103%; with T-47D breast, 109%; with BT-549 breast, 98.8%; in the experiment with MDA-MB-435 melanoma it was 108%. The growth in the experiment with SW-620 colon is 106%; in the experiment with MCF7 breast, 115%; with HCT-116 colon, 102%; with HCC-2998 colon it was 109%; with KM12 colon, 109%.
Consider `COC(=O)/C=C1\Sc2cc(F)ccc2NC1=O`, for which the growth with SR leukemia was 95.5%; in the experiment with RPMI-8226 leukemia, 92%; in the experiment on OVCAR-5 ovarian, 83.2%; with OVCAR-4 ovarian, 102%; with SK-OV-3 ovarian it was 111%; with IGROV1 ovarian, 102%. In addition, the growth was 115% with OVCAR-3 ovarian; 121% with HS 578T breast; 101% with NCI/ADR-RES ovarian; 84.5% in the experiment with T-47D breast; 127% in the experiment with BT-549 breast; 100% in the experiment on MDA-MB-435 melanoma. Moreover, the growth in the experiment with SW-620 colon was 127%; in the experiment on MCF7 breast, 83.7%; in the experiment on HCT-116 colon, 90.1%; in the experiment on HCC-2998 colon, 126%; with KM12 colon, 107%.
On to `O=c1[nH][nH]c(=O)c2cc([N+](=O)[O-])ccc12`, for which the growth in the experiment on SR leukemia is 94.9%; in the experiment on RPMI-8226 leukemia, 106%; in the experiment with OVCAR-5 ovarian, 110%; in the experiment on OVCAR-4 ovarian, 99.2%; in the experiment with SK-OV-3 ovarian it was 101%; in the experiment with IGROV1 ovarian, 103%. In addition, the growth with OVCAR-3 ovarian was 127%; in the experiment with HS 578T breast it was 100%; in the experiment with NCI/ADR-RES ovarian it was 105%; in the experiment with T-47D breast it was 96.1%; in the experiment with BT-549 breast, 106%; in the experiment with MDA-MB-435 melanoma, 109%. Moreover, the growth was 101% in the experiment with SW-620 colon; 99.8% in the experiment with MCF7 breast; 101% in the experiment on HCT-116 colon; 99.6% in the experiment on HCC-2998 colon; 106% in the experiment on KM12 colon.
